“And” between values parts separate entries of the source, which are not always exact repeats. Equal entries are not always repeated. Inconclusive results are not listed. Entries that show only a call come without a potency. The source holds several records for some structures; these can differ, active in one and inactive in another. The source made the active and inactive calls. Calls come from the whole dose curve; as a rule, active = well fitted cell-killing curve with a large enough effect in the repeat runs; inconclusive = weak or mixed curves, or effect the other way; inactive = flat fitted curve, though single readings scatter.
experiment: qHTS assay to identify small molecule agonists of the androgen receptor (AR) signaling pathway in the presence of an antagonist - cell viability counter screen (AID 1259379); conditions: MDA-kb2 viability, CellTiter-Fluor, 16 h; series mostly up to 92.4 µM; activity change, negative = cytotoxicity: at the top concentration; note: nearly all actives have a fitted effect of over 25% in size;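 for activity change, negative = cytotoxicity: MDA-kb2 human breast cancer cells carrying an MMTV luciferase reporter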
Method in brief: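 A CellTiter-Fluor read-out measured viability of MDA-kb2 reporter cells (MMTV promoter with AR and GR response elements). Treatment: nilutamide 3.0uM final with compounds at 15 concentrations, 16 hr, 37C, 0% CO2.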
Potency is the fitted concentration of half-maximal effect.

Row | SMILES | Potency | activity change, negative = cytotoxicity
1 | O=C1O[C@H]([C@@H](O)CO)C(O)=C1O | inactive | 
2 | CCCCC(CC)C(=O)O (configuration not stated) | inactive | 
3 | C[C@](N)(Cc1ccc(O)c(O)c1)C(=O)O | inactive | 
4 | COc1ccc(CN(CCN(C)C)c2ccccn2)cc1 | inactive | 
5 | CCN(Cc1c(F)cccc1Cl)c1c([N+](=O)[O-])cc(C(F)(F)F)cc1[N+](=O)[O-] |  | -15.5% (inactive)
6 | CC(O)(P(=O)(O)O)P(=O)(O)O | inactive | 
7 | Nc1ccc([N+](=O)[O-])cc1O | 30.6 µM (active) | 
8 | NS(=O)(=O)O | inactive | 

experiment: qHTS assay to identify small molecule agonists of the estrogen receptor beta (ER-beta) signaling pathway - cell viability counter screen (AID 1259380); conditions: ER-beta-bla HEK293T viability, CellTiter-Glo luminescence, 16 h; series mostly up to 92.4 µM; activity change, negative = cytotoxicity: at the top concentration; note: nearly all actives have a fitted effect of over 30% in size
Method in brief: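 Cells used were ER-beta-UAS-bla HEK293T in medium with 2% charcoal-stripped FBS. They were treated for 16 hr at 37C. Viability came from CellTiter-Glo luminescence.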

Row | SMILES | Potency | activity change, negative = cytotoxicity
9 | COc1ccc(OC(F)(F)F)cc1CN[C@H]1CCCN[C@H]1c1ccccc1 | 34.4 µM (active) | 
10 | Oc1ccccc1 | inactive | 
11 | CC/C(=C(\c1ccccc1)c1ccc(OCCN(C)C)cc1)c1ccccc1 | 24.5 µM (active) [middle of 5 runs] | 
12 | C1CCC(C(CC2CCCCN2)C2CCCCC2)CC1 (configuration not stated) | 23.7 µM (active) | 
13 | O=c1[nH]cc(F)c(=O)[nH]1 | 10.1 µM (active) and 12.5 µM (active) and inactive | 
14 | CN1CCC[C@H]1c1cccnc1 | inactive | 
15 | OC[C@H]1O[C@H](O[C@]2(CCl)O[C@H](CCl)[C@@H](O)[C@@H]2O)[C@H](O)[C@@H](O)[C@H]1Cl | inactive | 
16 | Cn1c(=O)c2c(ncn2C)n(C)c1=O | inactive | 
17 | CC1(C)S[C@@H]2[C@H](NC(=O)[C@H](N)c3ccccc3)C(=O)N2[C@H]1C(=O)O | inactive | 
18 | Nc1ccc2c(c1)CN1C(=O)c3ccccc3C1=N2 | 5.8 µM (active) | 
19 | F[B-](F)(F)F | inactive and 62 µM (active) | 
20 | Cc1ccc(S(=O)(=O)O)cc1 | inactive | 
21 | CC(=O)C(=O)O | inactive | 
22 | C/C=C/C=C/C(=O)O |  | -4.84% [at 8.39 µM] (inactive)
23 | COc1cccc(O)c1O | 56.6 µM (active) | 
24 | O=C1c2c(O)cccc2Cc2cccc(O)c21 | inactive | 
25 | CN[C@H]1CC[C@@H](c2ccc(Cl)c(Cl)c2)c2ccccc21 | 29.8 µM (active) | 
26 | O=C1O[C@H]([C@@H](O)CO)C(O)=C1O | inactive | 
27 | CCCCC(CC)C(=O)O (configuration not stated) | inactive | 
28 | C[C@](N)(Cc1ccc(O)c(O)c1)C(=O)O | inactive | 
29 | COc1ccc(CN(CCN(C)C)c2ccccn2)cc1 | 50.2 µM (active) and inactive | 
30 | CCN(Cc1c(F)cccc1Cl)c1c([N+](=O)[O-])cc(C(F)(F)F)cc1[N+](=O)[O-] | 30.6 µM (active) | 
31 | CC(O)(P(=O)(O)O)P(=O)(O)O | inactive | 
32 | NS(=O)(=O)O | inactive | 

Reference: PubChem BioAssay (Tox21)
